This note sets out measurements from ChEMBL document CHEMBL4513216, “Probing the Open Global Health Chemical Diversity Library for Multistage-Active Starting Points for Next-Generation Antimalarials” (ACS Infect Dis, 2020).

Molecules are shown by their SMILES. In all, about 68,000 compounds went through this assay and about 2,700 (4%) showed an effect of 50% or more. Many of the other results were omitted from the sample, so strong results are more common in it than they were.

This assay concerns Plasmodium berghei. Briefly: Screen against P. berghei liver stage (PbLuc), transformed with Luciferase, at 2uM. Type of assay: functional, HepG2. Particulars: tested at 2 uM.
For `Cc1cc(C(F)(F)F)cc(N2C[C@@H](CN3CCOCC3)[C@@H](CO)C2)n1`, the INHIBITION worked out at -18.71%.
Under `CC(C)(CN1CCC(Cc2cccc(C(=O)O)c2)C1)N1CCOCC1` (stereo not drawn) stands -32.96%.
`COC(=O)[C@H](C)NC(=O)Cn1ccc2ccc(F)cc21`: the INHIBITION came to 0.08%.
As to `COc1cccc(CNC(=O)CCC2=Nc3ccccc3S(=O)(=O)N2)c1`, the INHIBITION is recorded as -1.65%.
Under `Cc1n[nH]cc1CNC(C)c1cccc(N2CCCC2=O)c1` (stereo not drawn) stands 11.31%; under `CCS(=O)(=O)N1CCC(NC(=O)c2cc(C)ccc2O)CC1`, -12.19%.
Under `Cc1nc2c(c(NCCc3nccs3)n1)CCN(CC1CC1)CC2` stands -28.09%.
For `O=C1C(NS(=O)(=O)c2cc(F)cc(F)c2)CCN1Cc1ccccc1` (stereo not drawn) the value was 23.92%; for `O=C1OC2(CCNCC2)CN1CC(=O)N1CCCC1c1nccs1` (stereo not drawn), 3.62%; for `COc1cc(N2C[C@@H]3COC[C@@H](Cc4nnc(C)o4)[C@@H]3C2)ncn1`, 21.27%.
Turning to `O=C(Nc1ccccc1)NC1CCN(C2CCOC2)CC1` (stereo not drawn), the INHIBITION is given as -22.24%.
For `CN(Cc1ccc(F)cc1)CC1(O)CCN(C(=O)c2cccn2C)C1` (stereo not drawn) the value was -12.09%.
Under `CCOC(=O)N1CCC(NC(C)Cc2cc(C)n[nH]2)CC1` (stereo not drawn) stands -0.88%; under `Cc1nc(C)c(CC(=O)NCc2cccnc2OC2CCCC2)c(=O)[nH]1`, -10.1%.
Under `Cc1nc(N(C)Cc2cccc(O)c2)nc2cc(S(C)(=O)=O)ccc12` stands 33.4%.
As to `CCc1ccc(CNC(=O)CCNc2ncccn2)s1`, the INHIBITION was -18.99%.
For `O=C(NCCS(=O)(=O)N1CCN(c2ncccn2)CC1)c1ccccc1`, the INHIBITION came out at 30.62%.
As to `Cc1ccccc1-c1cc(C(=O)NCCN2CCCS2(=O)=O)[nH]n1`, the INHIBITION is recorded as 36.65%.
For `Cc1cc(C)n(C2CCCN(C(=O)CCCNc3ncccn3)C2)n1` (stereo not drawn) the value was 26.71%; for `O=C(NCC1(Sc2ccccc2)CC1)c1c[nH]nn1`, 66.4%; for `CCOc1nc2cnccc2n(CC(=O)NCCc2ccccc2)c1=O`, 28.85%.
For `Cc1cc(C)nc(NCCC(=O)NCCn2ccc3ccccc32)n1` the value was 50.94%.
Turning to `CNc1[nH]nc(N)c1C(=O)Nc1ccc(OC)cc1`, the INHIBITION is reported as 52.21%.
For `Cc1nc(CC(=O)N2CCCCC2Cn2cccn2)cs1` (stereo not drawn) the value was 60.64%.
Under `Cc1cc(N2CCCC2)c(C#N)c(C)n1` stands -27.68%; under `O=C(CC1CCCC1)N1CCOC(c2nc(-c3ncccn3)no2)C1` (stereo not drawn), 57.82%; under `COC[C@@]12CCO[C@@H]1CCN(C(=O)Cc1ccc(C)cc1)C2`, 11.37%.
For `O=C1NCCO[C@H]2CN(C(=O)CCc3ccccc3Cl)CC[C@@H]12` the value was 46.58%; for `COc1cccc2c1CCC2NC(=O)NCc1csc(N(C)C)n1` (stereo not drawn), -57.02%; for `Cc1nnc(N2CCOC(Cn3cccn3)C2)c(C#N)c1C` (stereo not drawn), 8.7%.
Consider `CC(C)CS(=O)(=O)N1C[C@@H]2C[C@H](C(=O)NCc3ccccc3)[C@H](C1)O2`, for which the INHIBITION is recorded as 75.33%.
For `COc1ccc(CN2CC(O)CN(C(=O)c3ccccc3)CC2=O)cc1` (stereo not drawn), the INHIBITION is -21.31%.
For `O=C1OC2(CCN(CC3CCCO3)CC2)CN1CCc1ccccc1` (stereo not drawn) the value was -38.59%.
